The nature of assay [1]: NCI Yeast Anticancer Drug Screen. Data for the rad50 strain (AID 155).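 Note: 0% = growth of vehicle-only cultures of the same strain.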 As to conditions: S. cerevisiae rad50 strain growth inhibition; at 50.0 µM; active compounds read high. The procedure, abridged:
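A DNA repair-deficient yeast mutant serves as the test organism; compound-induced growth inhibition is calculated against vehicle-treated cells.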

The nature of assay [2]: NCI Yeast Anticancer Drug Screen. Data for the mec2-1 strain (AID 157). As to conditions: S. cerevisiae mec2-1 strain, at 50.0 µM, active compounds read high. The procedure, abridged:
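Each compound was tested on mec2-1 yeast, a strain altered in DNA damage repair or cell cycle control. Growth inhibition is reported relative to vehicle.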

Assay [3] can be described thus: NCI Yeast Anticancer Drug Screen. Data for the sgs1 mgt1 strain (AID 161).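 Note: 0% = growth of cultures given vehicle only.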 As to conditions: S. cerevisiae sgs1 mgt1 strain, at 50.0 µM, active compounds read high. An outline of the steps: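 Mutant yeast exposed to compound; growth scored against vehicle-only wells.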
Assay [4] in a line: NCI Yeast Anticancer Drug Screen. Data for the cln2 rad14 strain (AID 165).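 Note: 0% = growth equal to vehicle treated cultures.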 To be noted: S. cerevisiae cln2 rad14 strain, at 50.0 µM, active compounds read high. An outline of the steps:
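Test compounds were added to cln2 rad14 yeast cultures; inhibition of growth was then determined by comparison with vehicle treatment.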

A short description of assay [5]: NCI Yeast Anticancer Drug Screen. Data for the bub3 strain (AID 167). As to conditions: S. cerevisiae bub3 mutant strain, at 50.0 µM, active compounds read high. The procedure, abridged:
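Inhibition values come from growth of compound-treated mutant yeast normalised to vehicle-treated controls.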

A short description of assay [6]: NCI Yeast Anticancer Drug Screen. Data for the mlh1 rad18 strain (AID 175). As to conditions: S. cerevisiae mlh1 rad18 strain growth inhibition; at 50.0 µM; active compounds read high. An outline of the steps: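 Inhibition values reflect reduced growth of mutant yeast versus vehicle-treated controls following compound exposure; the mutations affect DNA damage repair.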

Compounds without any hit were thinned out: in the full panel of roughly 79,000, 15% have a hit. Values without a mark were called inactive. Calls of active or inactive are those of the source. Cut-off read from the data, not from the text of the source: active = growth inhibition above about 70%; inactive = the rest.

As for `COc1ccc(OC(C)C(=O)O)c2c1CCCC2=O` (centres undefined), the growth inhibition in assay [1] was 21.6%; in assay [2] it was 6.3%; in assay [3], -17.1%; in assay [4], 25.6%; in assay [5], 5.15%; in assay [6] it was 22.7%.

For the compound `CC1(c2ccccc2)N=C(C(N)=O)c2[nH]cnc2N1` (centres undefined), the growth inhibition was -11.8% in assay [1]; -41.1% in assay [2]; -29.1% in assay [3]; 1.85% in assay [4]; 8.7% in assay [5]; -11.8% in assay [6].

On to `COC(=O)/C(C#N)=C1\NC(=O)c2ccccc21`, for which the growth inhibition is 30.1% in assay [1]; 16.1% in assay [2]; 11.6% in assay [3]; 30.8% in assay [4]; 11.5% in assay [5]; 26% in assay [6].

For `C=COC(=O)c1ccccc1O`, the growth inhibition was -32.7% in assay [1]; -34% in assay [2]; -22.3% in assay [3]; 3.8% in assay [4]; -36.8% in assay [5]; -5.55% in assay [6].

As to `CC(C)=Nn1cnc2nccnc2c1=O`, the growth inhibition is 2.55% in assay [1]; -6.05% in assay [2]; -14.2% in assay [3]; -40% in assay [4]; -13.3% in assay [5]; -1.6% in assay [6].

Take `O=c1cc(-c2ccccc2)[nH]c2nccn12`: the growth inhibition in assay [1] was -55%; in assay [2], -27.1%; in assay [3], -53.1%; in assay [4], -57.5%; in assay [5] it was 5.85%; in assay [6] it was -58.7%.

For `O=C(O)c1cc2ccccc2c2cc3ccccc3cc12`, the growth inhibition was 28.6% in assay [1]; 39% in assay [2]; 26.6% in assay [3]; 57.3% in assay [4]; 33.2% in assay [5]; 70.8% (active) in assay [6].

Consider `[O-][N+](=Nc1ccccc1Cl)c1ccccc1Cl`, for which the growth inhibition in assay [1] was 44%; in assay [2], 16%; in assay [3], 62.7%; in assay [4], 4.15%; in assay [5], 28.2%; in assay [6], 31.2%.

Turning to `CC(=O)CC(=O)N1CCN(C(=O)CC(C)=O)C(C)C1` (centres undefined), the growth inhibition is -7.95% in assay [1]; -58.5% in assay [2]; 6.05% in assay [3]; 1.8% in assay [4]; -11.7% in assay [5]; -6.75% in assay [6].

In the case of `COC(=O)C1CC=CCCC1=O` (centres undefined), the growth inhibition in assay [1] is -3.8%; in assay [2] it was -10.8%; in assay [3], 23.7%; in assay [4] it was 12.2%; in assay [5] it was 43.7%; in assay [6] it was 5.65%.

As for `Cc1cc(Cl)cc(Cl)c1OCC(=O)Nc1ccc(Cl)cc1`, the growth inhibition in assay [1] is 6.45%; in assay [2] it was 2.45%; in assay [3] it was 8.5%; in assay [4] it was 4%; in assay [5] it was 21.9%; in assay [6] it was -7.7%.

On to `Cc1ccc([N+](=O)[O-])cc1N=C=O`, for which the growth inhibition was -38.5% in assay [1]; -43.9% in assay [2]; -31.1% in assay [3]; -34% in assay [4]; -32.8% in assay [5]; -56.3% in assay [6].

As for `Fc1c(F)c(F)c(CSc2nc3ccccc3[nH]2)c(F)c1F`, the growth inhibition is -42% in assay [1]; -20.1% in assay [2]; -26.7% in assay [3]; -7.35% in assay [4]; 0.35% in assay [5]; -16.7% in assay [6].

Consider `CON(C)C(C#N)=C(C#N)C#N`, for which the growth inhibition is 9.75% in assay [1]; 1.85% in assay [2]; 21.1% in assay [3]; 7.05% in assay [4]; 8.1% in assay [5]; 25.2% in assay [6].

As for `OC12c3ccccc3C1(N1CCOCC1)CCCCC21OCCCO1` (centres undefined), the growth inhibition is 12.7% in assay [1]; -11.2% in assay [2]; -17.6% in assay [3]; 10.1% in assay [4]; -23.5% in assay [5]; -5.15% in assay [6].

Regarding `Cc1cc2c(cc1C)-c1nn(-c3ccccc3)c(-c3ccc(Cl)cc3)c1CCO2`, the growth inhibition in assay [1] was 27.2%; in assay [2] it was 1.35%; in assay [3] it was -1.75%; in assay [4] it was 17.9%; in assay [5], -6.2%; in assay [6] it was 3.65%.

With `COc1cc(C2C3=C(COC3=O)Oc3cc4c(cc32)OCO4)cc(OC)c1OC(C)=O` (centres undefined), the growth inhibition was -15.5% in assay [1]; -22.9% in assay [2]; 1.55% in assay [3]; 16.1% in assay [4]; -8.3% in assay [5]; -2.5% in assay [6].

As for `CCOc1ccc(NC(=O)C(=O)C(C(=O)c2ccc3ccccc3c2)C2OC(=O)c3ccccc32)cc1` (centres undefined), the growth inhibition in assay [1] is 13.1%; in assay [2] it was 3.45%; in assay [3], -2.4%; in assay [4], -17.6%; in assay [5], 7.85%; in assay [6] it was 6.8%.

As to `CC(=O)[CH-]C(=O)Nc1ccccc1.CC(=O)[CH-]C(=O)Nc1ccccc1.CC[O-].CC[O-].[Ti+4]`, the growth inhibition is -16.4% in assay [1]; 14.3% in assay [2]; 11.3% in assay [3]; 21% in assay [4]; 12.8% in assay [5]; 12.7% in assay [6].

Consider `CCc1ccc2oc(-c3cc(O)c(-c4nc5cc(CC)ccc5o4)cc3O)nc2c1`, for which the growth inhibition in assay [1] is -19.2%; in assay [2], -25.9%; in assay [3], -22.2%; in assay [4], 1.1%; in assay [5], -25.5%; in assay [6], 12.6%.

Take `COC(=O)CCC(=O)Nc1ccc(Cl)cc1C`: the growth inhibition in assay [1] is -22.8%; in assay [2], -9.45%; in assay [3], -19.9%; in assay [4], -6.5%; in assay [5], -60%; in assay [6], -21.2%.

As to `CNS(=O)(=O)c1ccc(Br)cc1`, the growth inhibition in assay [1] is -15.9%; in assay [2], -24.6%; in assay [3], -9.85%; in assay [4] it was -14.2%; in assay [5], 3.35%; in assay [6] it was -12.4%.

Take `CC1C=CC(C(N)C(=O)O)O1` (centres undefined): the growth inhibition in assay [1] is -9.9%; in assay [2] it was -17.6%; in assay [3] it was -13.1%; in assay [4], -0.7%; in assay [5], -5.35%; in assay [6], -9.85%.

Regarding `CCOC(=O)/C(=C/c1cn(C(C)=O)c2ccccc12)P(=O)(OC)OC`, the growth inhibition in assay [1] was -28.9%; in assay [2], -4.1%; in assay [3] it was -1.15%; in assay [4], 13.8%; in assay [5], 5.75%; in assay [6], -15.8%.

In the case of `Nc1nc(N)c2nc3c(nc2n1)CCCCCC3`, the growth inhibition was 4.25% in assay [1]; -4% in assay [2]; 4.25% in assay [3]; -19.4% in assay [4]; -3.2% in assay [5]; 2.55% in assay [6].

As for `CC1c2c(ccc3c2CCC=C3)CCC1CC1=CCCc2ccc3ccccc3c21` (centres undefined), the growth inhibition is 6.7% in assay [1]; -1.6% in assay [2]; 1.1% in assay [3]; -13.3% in assay [4]; 0.1% in assay [5]; 9.85% in assay [6].

On to `CC(=O)NNC(=S)N/C=C(\C#N)C(=O)c1ccc2ccccc2c1`, for which the growth inhibition in assay [1] was -59.4%; in assay [2], -22.2%; in assay [3] it was -12.7%; in assay [4], -1.1%; in assay [5], -25.5%; in assay [6] it was -53%.

`COC(=O)c1noc2c1CSC1=C2CS(=O)(=O)c2ccccc21`: the growth inhibition in assay [1] is 16.4%; in assay [2] it was 22%; in assay [3], 30.4%; in assay [4] it was 14.8%; in assay [5], 17.2%; in assay [6] it was 26.6%.

On to `CC(C)(C)N[P+](Cc1ccccc1)(NC(C)(C)C)c1ccccc1`, for which the growth inhibition in assay [1] is 33.1%; in assay [2] it was 10.9%; in assay [3], 62%; in assay [4], -9.7%; in assay [5], 3.65%; in assay [6] it was 8.9%.

As for `COc1ccc(C(=O)Nc2ccccc2CCC2CCCCN2C)cc1` (centres undefined), the growth inhibition was 29.2% in assay [1]; 3% in assay [2]; 10.3% in assay [3]; 22.4% in assay [4]; 1.15% in assay [5]; 19% in assay [6].

On to `CCNc1nc2ccccc2nc1NCC`, for which the growth inhibition in assay [1] is -18.1%; in assay [2], -5.6%; in assay [3], 1.45%; in assay [4], 16.1%; in assay [5], -13.3%; in assay [6] it was 3.15%.

With `CCOC(=O)C(CNCc1ccccc1)(c1ccccc1)c1ccccc1`, the growth inhibition in assay [1] is -6.5%; in assay [2], -4.85%; in assay [3], -23.9%; in assay [4], -31.3%; in assay [5] it was 9.95%; in assay [6] it was 2.45%.

`CC(C)SCC(N)C(=O)O` (centres undefined): the growth inhibition in assay [1] was -17.8%; in assay [2] it was -10.7%; in assay [3] it was -2.65%; in assay [4], -15%; in assay [5], -11.8%; in assay [6], -15.8%.

Take `CCCC1c2c(cc(=O)[nH]c2O)C(=O)N1Cc1ccccc1` (centres undefined): the growth inhibition in assay [1] is -10.2%; in assay [2], -16.5%; in assay [3] it was -14.4%; in assay [4], 17.8%; in assay [5] it was -17.6%; in assay [6], -0.9%.

Take `COc1cc2oc(=O)ccc2cc1CC=C(C)C`: the growth inhibition is -16.1% in assay [1]; -26.2% in assay [2]; -4.1% in assay [3]; -6.35% in assay [4]; 2.95% in assay [5]; -21.8% in assay [6].

As to `CCOC(=O)c1ccc(NC(=O)Nc2ccc(F)c([N+](=O)[O-])c2)cc1`, the growth inhibition in assay [1] is 7.3%; in assay [2], 46.1%; in assay [3], 46.5%; in assay [4], 7%; in assay [5], 28.9%; in assay [6] it was 23.6%.

On to `COC(=O)CCSSCCC(=O)OC`, for which the growth inhibition was 2.15% in assay [1]; -13.1% in assay [2]; -1.6% in assay [3]; -6.15% in assay [4]; -21.4% in assay [5]; 24.9% in assay [6].

`CCOC(=O)C(C)(Br)C(Br)c1ccc([N+](=O)[O-])cc1` (centres undefined): the growth inhibition in assay [1] was 96.8% (active); in assay [2] it was 93.2% (active); in assay [3], 96.9% (active); in assay [4], 42.7%; in assay [5] it was 80.9% (active); in assay [6], 97% (active).

On to `Cc1ccc2ccccc2c1CC(=O)NN`, for which the growth inhibition is 6.6% in assay [1]; -26.8% in assay [2]; -0.6% in assay [3]; -25.2% in assay [4]; 6.9% in assay [5]; -8.95% in assay [6].

These data come from PubChem BioAssay (NCI).
